According to PubChem BioAssay (NCI):
This is part of a sample that, as a whole, favours compounds with a hit. Of some 79,000 tested, about 15% had one in any assay. Values without a mark were called inactive. Activity calls are given as the source filed them. Cut-off read from the data, not from the text of the source: active = growth inhibition above about 70%; inactive = the rest.

Experiments:
[1] = NCI Yeast Anticancer Drug Screen. Data for the rad50 strain (AID 155);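 note: 0% = growth of vehicle-only cultures of the same strain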; conditions: S. cerevisiae rad50 strain growth inhibition, stronger effect = higher value
Method in brief: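 Genetically altered yeast (DNA repair pathway); compound treatment; growth inhibition vs vehicle ctrl.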

[2] = NCI Yeast Anticancer Drug Screen. Data for the mec2-1 strain (AID 157); conditions: S. cerevisiae mec2-1 strain, stronger effect = higher value
Method in brief: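 Using mec2-1 yeast: add compound, measure growth, express inhibition versus vehicle-treated cultures.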

[3] = NCI Yeast Anticancer Drug Screen. Data for the sgs1 mgt1 strain (AID 161);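 note: 0% = growth of cultures given vehicle only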; conditions: S. cerevisiae sgs1 mgt1 strain, stronger effect = higher value
Method in brief: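 Compounds are added to genetically altered yeast, and growth is compared with cultures given vehicle alone to give percent inhibition.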

[4] = NCI Yeast Anticancer Drug Screen. Data for the cln2 rad14 strain (AID 165);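 note: 0% = growth equal to vehicle treated cultures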; conditions: S. cerevisiae cln2 rad14 strain, stronger effect = higher value
Method in brief: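 Yeast strain cln2 rad14, bearing defects in cell cycle control and DNA repair, serves as the test system; values reflect growth inhibition compared with vehicle.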

[5] = NCI Yeast Anticancer Drug Screen. Data for the bub3 strain (AID 167); conditions: S. cerevisiae bub3 mutant strain, stronger effect = higher value
Method in brief: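 Yeast carrying a defined mutation is treated with each compound, and growth is compared with that of vehicle-exposed cells to give inhibition.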

[6] = NCI Yeast Anticancer Drug Screen. Data for the mlh1 rad18 strain (AID 175); conditions: S. cerevisiae mlh1 rad18 strain growth inhibition, stronger effect = higher value
Method in brief: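 Steps: expose repair-defective yeast to compound; measure growth; express inhibition against vehicle-treated controls.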

[7] = at 5.0 µM (retest, dose inferred, filed as 0.5)
[8] = at 50.0 µM (retest, dose inferred, filed as 5.0)

Row | Compound | growth inhibition [1, 7] | growth inhibition [1, 8] | growth inhibition ([1]; at 50.0 µM) | growth inhibition [2, 7] | growth inhibition [2, 8] | growth inhibition ([2]; at 50.0 µM) | growth inhibition [3, 7] | growth inhibition [3, 8] | growth inhibition ([3]; at 50.0 µM) | growth inhibition [4, 7] | growth inhibition [4, 8] | growth inhibition ([4]; at 50.0 µM) | growth inhibition [5, 7] | growth inhibition [5, 8] | growth inhibition ([5]; at 50.0 µM) | growth inhibition [6, 7] | growth inhibition [6, 8] | growth inhibition ([6]; at 50.0 µM)
1 | CC(=O)c1ccc([N+](=O)[O-])o1 | 19% | 98% (active) | 96.5% (active) | 22% | 99% (active) | 92.2% (active) | 11% | 61% | 91.3% (active) | 0% | 97% (active) | 86.9% (active) | 21% | 99% (active) | 92.5% (active) | 38% | 99% (active) | 98.4% (active)
2 | CS(=O)(=O)OCCN(CCOS(C)(=O)=O)c1ccc(C=Nc2ccc3ccccc3c2)cc1 | 12% | 80% (active) | 86.7% (active) | 47% | 55% | 73.2% (active) | 6% | 45% | 71.1% (active) | -2% | 64% | 37.7% | -3% | 6% | 10.3% | 28% | 90% (active) | 95.3% (active)
3 | CCCCCCCCCCCCNC(=O)C[n+]1cccc(C(=O)Nc2ccccc2)c1 | 99% (active) | 97% (active) | 98.8% (active) | 100% (active) | 99% (active) | 98.8% (active) | 99% (active) | 98% (active) | 99.5% (active) | 99% (active) | 98% (active) | 98.6% (active) | 99% (active) | 98% (active) | 98.2% (active) | 99% (active) | 98% (active) | 98.2% (active)
4 | CC(C)(C)c1cc(C(P(=O)(c2ccccc2)c2ccccc2)P(=O)(c2ccccc2)c2ccccc2)cc(C(C)(C)C)c1O | 3% | 96% (active) | 97.9% (active) | -5% | 92% (active) | 93.7% (active) | -8% | 97% (active) | 98.1% (active) | 2% | 88% (active) | 94.7% (active) | -4% | 93% (active) | 96.3% (active) | -3% | 92% (active) | 96.7% (active)
5 | O=C(CSc1nnc(-c2ccc(N=Cc3ccc(Cl)cc3)cc2)o1)Nc1ccc(Cl)cc1Cl | 14% | 99% (active) | 95.8% (active) | -1% | 99% (active) | 99.2% (active) | 17% | 100% (active) | 95.9% (active) | 27% | 99% (active) | 91.2% (active) | 12% | 100% (active) | 98.5% (active) | 30% | 99% (active) | 97.9% (active)
6 | O=C(O)CCCNc1ncc2c(n1)-c1ccccc1OC2 | 19% | 7% | 65.5% | 11% | 9% | 51% | 8% | 12% | -3.35% | 20% | 15% | -26% | 14% | 8% | -22.9% | 12% | 9% | -9.3%
7 | COc1ccccc1NC(=S)N/N=C(/C)c1ccccn1 | 22% | 78% (active) | -30.1% | 22% | 66% | -8.7% | 34% | 61% | 18.4% | 32% | 56% | -3.95% | 54% | 77% (active) | 13.5% | 13% | 64% | -2.3%
8 | C=C1C(=O)O[C@@H]2C[C@]3(C)CC[C@]4(C)[C@H](CC[C@@H]5[C@@]6(C)CCC(=O)C(C)(C)[C@@H]6CC[C@]54C)[C@H]3[C@H]12 | 3% | 4% | -14.1% | 18% | 24% | -16.9% | 5% | 11% | -9.1% | -3% | -1% | 6.1% | 4% | -1% | -10.7% | -2% | 4% | -18.9%
9 | O=C(CC(=O)c1cccnc1)c1cccnc1 | 6% | 98% (active) | 98.8% (active) | 9% | 98% (active) | 98% (active) | 7% | 98% (active) | 98.5% (active) | 5% | 98% (active) | 76.7% (active) | 8% | 98% (active) | 97.7% (active) | 7% | 98% (active) | 99% (active)
10 | CCCCCCCCCCCc1nnc(N)o1 | 28% | 91% (active) | 96.7% (active) | 11% | 92% (active) | 96.2% (active) | 1% | 89% (active) | 95.2% (active) | 35% | 92% (active) | 93.3% (active) | -10% | 99% (active) | 95.1% (active) | 7% | 94% (active) | 96.8% (active)
